From PubChem BioAssay AID588689 (Southern Research Specialized Biocontainment Screening …, 2011)
Among all 340,000 compounds or so, about 1,000 (0.29%) were called active. Rule as the data show it: inconclusive = inhibition above about 29% without an active follow-up result; inactive = below that. Not all results are given here. Measured potencies and affinities stand elsewhere.

Target: Genome polyprotein (Dengue virus type 2 (strain 16681-PDK53)) (UniProt P29991)
Test: Dengue-2 NS5 methyltransferase inhibitors, primary screen, biochemical, confirmation dose response (AID 588689)
Conditions: Dengue-2 NS5 methyltransferase capping enzyme assay, at 25 µM, stronger effect = higher value
[1] = measured here: pilot screen replicate inhibition

Row | Structure (SMILES) | inhibition | inhibition [1]
1 | Cc1ncc(C(O)c2ccc(N(C)C)cc2)n1Cc1ccccc1 (stereo not given) | 0% (inactive) | –
2 | CC(C)C(C(=O)NC1CCCC1)N(Cc1ccco1)C(=O)CNS(=O)(=O)c1ccccc1 (stereo not given) | -8.96% (inactive) | –
3 | CCn1c(=O)n(CC)c2cc(N3CCCC3)c(NC(=O)c3ccc(OC)c(Br)c3)cc21 | -2.72% (inactive) | –
4 | O=c1ccc(-c2ccc(S(=O)(=O)NCc3cccc(Br)c3)s2)n[nH]1 | -1.36% (inactive) | –
5 | CCCCNC(=O)CN(Cc1ccco1)S(=O)(=O)c1ccc(C(C)=O)cc1 | -2.95% (inactive) | –
6 | O=C(O)CC1CCC(=C(Cl)Cl)C1 (stereo not given) | 4.83% (inactive) | –
7 | Cc1ccc(S(=O)(=O)N(CC(=O)Nc2cccc(C(F)(F)F)c2)C(=O)N2CCN(C)CC2)cc1 | -4.32% (inactive) | –
8 | CCn1c(SCC(=O)NC)nnc1C(C)C | 4.79% (inactive) | –
9 | Cc1ccccc1-c1c(C)oc2cc(O)ccc2c1=O | 1.35% (inactive) | –
10 | COCCN(C(=O)COC(=O)CCc1ccccc1)c1c(N)n(Cc2ccccc2)c(=O)[nH]c1=O | 0% (inactive) | –
11 | O=C(O)CCn1cc(/C=C\C(=O)c2ccc(Cl)cc2)c(-c2cccc(Br)c2)n1 | 26% (inactive) | –
12 | O=C(O)CCn1cc(/C=C/C(=O)c2ccc(Cl)cc2)c(-c2ccc(Br)cc2)n1 | 12.8% (inactive) | –
13 | CCOc1ccc(NC(=O)CSc2nc(C3CC3)nc3ccccc23)cc1 | 15.3% (inactive) | –
14 | CCOC(=O)c1c(NC(=O)C(Sc2ccccc2)c2ccccc2)sc(C(N)=O)c1C (stereo not given) | 2.74% (inactive) | 3.33%
15 | O=c1c2ccccc2[nH]c(=S)n1-c1cccc(S(=O)(=O)N2CCCC2)c1 | -8.01% (inactive) | –
16 | CC[C@H](C)/C=C(C)/C=C/C1=CC2=CC(=O)[C@]3(C)OC(=O)[C@@H](C(C)=O)[C@@H]3C2=CO1 | 7.68% (inactive) | –
17 | CCC(C)/C=C/C1=CC2=C(Cl)C(=O)C3(C)OC(=O)C(C(=O)C(C)C(C)O)C3C2=CO1 (stereo not given) | 4.35% (inactive) | –
18 | O=C(Cn1ncc2c([nH]c3ccccc32)c1=O)NCCCN1CCN(c2ccccc2)CC1 | 0% (inactive) | –
19 | C=CCn1cc(C(=O)NCC2CCCO2)c(=O)c2cc(S(=O)(=O)N3CCCCCC3)ccc21 (stereo not given) | -3.55% (inactive) | –
20 | S=c1[nH]nc(Cc2cccs2)n1-c1ccccc1 | -2.82% (inactive) | –

Row | Structure (SMILES) | inhibition | inhibition [1]
21 | CC(C)(C)c1nnc(NC(=O)C2CCN(c3ncccn3)CC2)s1 | -2.45% (inactive) | –
22 | O=C(c1ccccc1)c1ccc(Oc2ccc([N+](=O)[O-])cc2[N+](=O)[O-])cc1 | -2.33% (inactive) | –
23 | COc1cc(/C=C2/SC(=O)NC2=O)ccc1Oc1ccc([N+](=O)[O-])cc1[N+](=O)[O-] | 23.6% (inactive) | –
24 | COc1cc(/C=C2/C(=O)N(c3ccc(C)c(C)c3)N=C2C)cc([N+](=O)[O-])c1O | 9.88% (inactive) | -3.04%
25 | CC1=NN(c2ccc([N+](=O)[O-])cc2)C(=O)/C1=C\N(C)C | -9.46% (inactive) | –
26 | O=C(c1ccc(Cl)s1)N1CCc2ccccc21 | -1.37% (inactive) | –
27 | O=C(CCN1CCCCC1=O)NC1CCCN(Cc2ccc(Cl)cc2)C1 (stereo not given) | -5.2% (inactive) | –
28 | O=C1NC(=O)/C(=C\c2ccccc2Oc2ccc(F)c(F)c2)S1 | 24.6% (inactive) | –
29 | CN1C(=O)/C(=C/c2ccccc2OCc2ccc(F)cc2)N(C)C1=S | -7.89% (inactive) | –
30 | Cc1ccc(Oc2ccccc2/C=C2\SC(=O)N(C)C2=O)cc1 | 0% (inactive) | 5.03%
31 | O=C1NC(=O)/C(=C/c2ccccc2Oc2ccc(Cl)cc2)S1 | -4.16% (inactive) | –
32 | CCOC(=O)CN(C(=O)CNC(=O)c1ccco1)C(C(=O)NC1CCCC1)c1ccccc1OCC (stereo not given) | -1.62% (inactive) | –
33 | NS(=O)(=O)c1ccc(CCNC(=O)CCNS(=O)(=O)c2ccccc2C(F)(F)F)cc1 | 0% (inactive) | –
34 | C/C(=N\NS(=O)(=O)c1ccccc1)c1cccc(NC(=O)c2cccc(Cl)c2)c1 | -5.93% (inactive) | –
35 | COc1cccc(NC(=O)CN(C)C(=O)CN2C(=O)c3ccc([N+](=O)[O-])cc3C2=O)c1 | -7.27% (inactive) | –
36 | CS(=O)(=O)c1ccc(C(=O)OCC(=O)c2ccc(Cl)s2)cc1 | 4.34% (inactive) | –
37 | CCCCCNC(=O)C1CCC(Cn2c(=S)[nH]c3ccccc3c2=O)CC1 (stereo not given) | -0.74% (inactive) | –
38 | O=C(O)c1ccccc1Nc1ccccc1C(=O)O | 4.09% (inactive) | –
39 | COc1cccc(Nc2ccccc2C(=O)O)c1 | -2.96% (inactive) | –
40 | COc1ccccc1/C(C)=N/NC(=O)c1nnn(-c2nonc2N)c1C(C)C | -2.62% (inactive) | –

Row | Structure (SMILES) | inhibition | inhibition [1]
41 | CC(=O)N1CCc2c(sc(NC(=O)c3cccc(N4C(=O)CCC4=O)c3)c2C(N)=O)C1 | -10.4% (inactive) | –
42 | O=Cc1ccc(C(=O)O)cc1 | -0.73% (inactive) | –
43 | Cc1cccc(N2C(=O)/C(=C\c3ccc(C(=O)O)cc3)c3ccccc3C2=O)c1 | 25% (inactive) | –
44 | Cn1nc(-c2ccc(Cl)cc2)cc1NC(=O)Nc1ccccc1 | -6.13% (inactive) | –
45 | COc1ccc(CN(C)C(=O)Cn2cnc3c(OCc4ccccc4)ncnc32)cc1OC | 3.64% (inactive) | 2.12%
46 | O=C1c2cccc3cccc(c23)C(=O)N1CCN1CCN(CC(O)COc2ccccc2)CC1 (stereo not given) | 1.28% (inactive) | –
47 | COc1ccc(C)cc1NC(=O)CN1CCN(c2ccccn2)CC1 | -3.92% (inactive) | –
48 | Cn1c(=O)c2[nH]c(-c3ccccc3Cl)c(O)c2n(C)c1=O | -9.85% (inactive) | –
49 | CC(=O)Nn1cc2c(c1-c1ccccc1)c(=O)n(C)c(=O)n2C | -11.6% (inactive) | -4.71%
50 | CSc1nc(C=Nc2ccccc2Cl)c(O)n1Cc1cccc(Cl)c1 | -15.4% (inactive) | –
51 | CCc1nnc(SCC(=O)Nc2ccc3c(c2)OCO3)n1CC | 2.59% (inactive) | –
52 | COc1cc(/C=C/c2ccc3cccc(O)c3n2)c(Br)cc1O | -37.2% (inactive) | –
53 | COc1cc(C=C2C(=O)c3ccccc3C2=O)ccc1O | 25.4% (inactive) | –
54 | CCCCN1C(=O)NC(NS(=O)(=O)c2ccc(N)cc2)(C(F)(F)F)C1=O (stereo not given) | 1.6% (inactive) | –
55 | CC#CCN1C=C(C(=O)OCC)C(C)N(Cc2ccc(Br)cc2)S1(=O)=O (stereo not given) | 3.64% (inactive) | -3.33%
56 | COc1ccccc1N1C(=O)CC(N(O)c2ccccc2)C1=O (stereo not given) | -4.6% (inactive) | –
57 | COc1ccccc1N1CCN(C2CC(=O)N(c3ccc(F)cc3)C2=O)CC1 (stereo not given) | 10.3% (inactive) | –
58 | CCN(CC)C1CC(=O)N(c2ccc(Br)cc2)C1=O (stereo not given) | -14.3% (inactive) | –
59 | CCCCOc1ccc(N2C(=O)CC(N(O)c3ccccc3)C2=O)cc1 (stereo not given) | -3.24% (inactive) | –
